Test results reported in PubChem BioAssay AID504333 (National Center for Advancing Translational Sciences (NCATS), 2011).
Hit rate of the full screen: of about 360,000 compounds, about 16,000 (4.4%) were called active. About 9% were inconclusive and are not listed. This is one part of a sample in which actives are shown more often than they occur. The call rests on the fitted dose curve; in most records, active means well fitted inhibition curve with a large enough effect; inconclusive means small, poorly fitted or top-dose-only effect; inactive means no such curve, though single readings can be large or run the other way.

These compounds were tested against Bromodomain adjacent to zinc finger domain protein 2B (Homo sapiens) (UniProt Q9UIF8) (assay: qHTS Assay for Inhibitors of BAZ2B). Conditions: AlphaScreen BAZ2B-H3K14Ac peptide displacement; series mostly up to 114 µM; activity change, negative = inhibition: at the top concentration.
How it was run: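 Compounds, titrated to a top concentration of 110 uM, were incubated 30 min at room temperature with preformed BAZ2B/acetyl-K14 H3 peptide complex (50 nM each). Proximity signal was measured by AlphaScreen after 20 min with beads.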
Further: nearly all actives have a fitted effect of over 60% in size.
On the % scale 0 is the no-effect control and ±100 the full control effect; potency means the concentration at half of the fitted maximal effect.

Bromodomain adjacent to zinc finger domain protein 2B (Homo sapiens), sequence (Q9UIF8 whole entry, looked up, the tested form may be a part): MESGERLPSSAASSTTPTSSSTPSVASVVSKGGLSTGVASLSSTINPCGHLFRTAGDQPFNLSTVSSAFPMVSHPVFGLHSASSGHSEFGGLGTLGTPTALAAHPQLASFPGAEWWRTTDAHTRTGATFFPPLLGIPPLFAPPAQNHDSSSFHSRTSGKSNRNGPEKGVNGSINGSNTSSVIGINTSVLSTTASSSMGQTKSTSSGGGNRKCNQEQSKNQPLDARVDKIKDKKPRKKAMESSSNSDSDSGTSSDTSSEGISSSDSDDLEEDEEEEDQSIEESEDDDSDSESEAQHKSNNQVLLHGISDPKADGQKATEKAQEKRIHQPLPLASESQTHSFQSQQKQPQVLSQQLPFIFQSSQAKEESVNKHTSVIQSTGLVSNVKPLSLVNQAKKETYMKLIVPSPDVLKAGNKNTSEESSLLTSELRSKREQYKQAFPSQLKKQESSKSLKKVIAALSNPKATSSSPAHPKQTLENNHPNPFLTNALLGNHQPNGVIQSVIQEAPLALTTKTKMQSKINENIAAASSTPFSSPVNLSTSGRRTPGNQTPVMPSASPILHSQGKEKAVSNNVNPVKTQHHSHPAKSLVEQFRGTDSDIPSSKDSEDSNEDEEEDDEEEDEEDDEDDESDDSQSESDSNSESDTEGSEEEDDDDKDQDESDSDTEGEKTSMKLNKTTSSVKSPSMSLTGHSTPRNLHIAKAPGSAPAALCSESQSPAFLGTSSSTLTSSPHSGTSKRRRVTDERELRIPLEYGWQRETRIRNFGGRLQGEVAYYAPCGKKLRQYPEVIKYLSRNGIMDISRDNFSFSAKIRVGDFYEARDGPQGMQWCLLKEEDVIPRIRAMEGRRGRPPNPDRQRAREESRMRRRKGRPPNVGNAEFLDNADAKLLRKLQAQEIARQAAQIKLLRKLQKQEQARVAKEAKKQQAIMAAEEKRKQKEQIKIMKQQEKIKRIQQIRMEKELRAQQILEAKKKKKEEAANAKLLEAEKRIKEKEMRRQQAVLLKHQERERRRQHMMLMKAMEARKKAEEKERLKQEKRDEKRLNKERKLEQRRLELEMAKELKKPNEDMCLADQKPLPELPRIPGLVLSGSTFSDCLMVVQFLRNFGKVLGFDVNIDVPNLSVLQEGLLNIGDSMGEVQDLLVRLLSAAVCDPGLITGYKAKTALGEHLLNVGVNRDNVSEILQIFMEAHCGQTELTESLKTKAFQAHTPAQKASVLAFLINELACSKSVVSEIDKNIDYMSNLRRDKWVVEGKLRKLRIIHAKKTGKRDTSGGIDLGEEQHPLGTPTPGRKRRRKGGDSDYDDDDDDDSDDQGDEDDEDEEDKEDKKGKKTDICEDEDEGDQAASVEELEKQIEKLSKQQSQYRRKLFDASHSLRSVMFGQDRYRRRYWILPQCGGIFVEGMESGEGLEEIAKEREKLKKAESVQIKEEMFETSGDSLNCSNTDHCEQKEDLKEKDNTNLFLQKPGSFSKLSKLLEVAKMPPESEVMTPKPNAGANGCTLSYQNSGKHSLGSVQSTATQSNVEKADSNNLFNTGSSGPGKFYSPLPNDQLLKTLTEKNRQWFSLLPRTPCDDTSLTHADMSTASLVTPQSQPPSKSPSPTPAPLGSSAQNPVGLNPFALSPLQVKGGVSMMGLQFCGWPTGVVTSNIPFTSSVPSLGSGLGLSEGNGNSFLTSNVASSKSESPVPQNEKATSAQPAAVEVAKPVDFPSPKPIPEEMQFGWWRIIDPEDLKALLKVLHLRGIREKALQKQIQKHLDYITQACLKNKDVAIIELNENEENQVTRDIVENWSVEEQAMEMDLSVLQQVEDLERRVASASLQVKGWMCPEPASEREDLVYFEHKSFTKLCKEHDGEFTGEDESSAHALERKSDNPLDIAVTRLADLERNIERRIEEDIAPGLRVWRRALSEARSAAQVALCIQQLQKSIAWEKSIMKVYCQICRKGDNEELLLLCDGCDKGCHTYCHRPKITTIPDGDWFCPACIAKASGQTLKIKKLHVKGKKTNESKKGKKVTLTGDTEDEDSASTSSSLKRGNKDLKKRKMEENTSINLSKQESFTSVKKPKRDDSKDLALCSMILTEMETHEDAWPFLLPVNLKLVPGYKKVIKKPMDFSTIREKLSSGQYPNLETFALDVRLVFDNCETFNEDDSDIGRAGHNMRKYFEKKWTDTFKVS

SMILES | activity change, negative = inhibition | Potency
Cc1cccc(N2CCN(C(=O)CCn3c(=O)c4cccn4c4cccnc43)CC2C)c1 (configuration not stated) | -36.6% (inactive) | –
CC(C)c1ccc(C2C(C(=O)c3ccco3)=C(O)C(=O)N2CC2CCCO2)cc1 (configuration not stated) | -25.4% (inactive) | –
Cc1c(Cl)cccc1NC(=O)C(=O)NCCc1csc2nc(-c3ccccc3F)nn12 | -7.32% (inactive) | –
CC1=CC(C)(C)Nc2ccc(OC(=O)CN3C(=O)C4CCCCC4C3=O)cc21 (configuration not stated) | – | 56.2 µM (active)
CCN(CC)S(=O)(=O)c1ccc2c(c1)N(CC(=O)NCC(C)c1ccccc1)C(=O)CO2 (configuration not stated) | -35.7% (inactive) | –
Nc1ccc(N=Nc2ccccc2Cl)c(N)n1 | – | 25.1 µM (active)
CCOC(=O)c1ccc(NC(=O)CC2C(=O)N(c3cccc(OC)c3)C(=O)N2C2CCCCC2)cc1 (configuration not stated) | -9.85% (inactive) | –
CC1CCCN(c2nc3c(S(=O)(=O)c4ccc(C(C)C)cc4)nnn3c3ccsc23)C1 (configuration not stated) | -0.48% (inactive) | –
COc1ccc(N2C(=O)CSC23C(=O)N(Cc2cccc(F)c2)c2ccccc23)cc1Cl (configuration not stated) | -22.3% (inactive) | –
COc1cccc(C(=O)Nc2ccc(N3CCCC3)cc2)c1 | – | 31.6 µM (active)
OCCn1c(-c2ccccc2)csc1=Nc1ccccc1 | – | 11.2 µM (active)
CCCNC(=O)C1CCC(Cn2c(=O)c3sccc3n(Cc3ccccc3F)c2=O)CC1 (configuration not stated) | -3.32% (inactive) | –
Cc1c(C)n(Cc2ccc(Cl)cc2)c2ccc(C(=O)NCCc3ccc(S(N)(=O)=O)cc3)cc12 | -19% (inactive) | –
COc1ccc(/C=C2/C(=O)N(c3ccccc3)N=C2C)c(OC)c1 | – | 11.2 µM (active)
COc1cccc(C(=O)Nc2ccc3nc4n(c(=O)c3c2)CCCCC4)c1 | -12.9% (inactive) | –
COc1cc(Cl)ccc1Nc1ncc(C(=O)N2CCN(c3ccccc3OC)CC2)c2ccccc12 | -3.95% (inactive) | –
COC(=O)CCCC1=CC2=CC(=O)C(C)(OC(=O)c3cccs3)C(=O)C2=CN1CC(C)C (configuration not stated) | -15.3% (inactive) | –
Oc1ccc(N=Nc2nccs2)c(O)c1 | – | 25.1 µM (active)
CCN(CC)c1ccc(NC(=O)Cn2nc3c(cc2=O)CCCC3)c(C)c1 | -1.37% (inactive) | –
COc1cc(N2CCCC2)c(OC)cc1/C=C(/C#N)c1cccc(Br)c1 | – | 10 µM (active)
CC1Cc2cc(S(=O)(=O)CCC(=O)Nc3ccc(F)c(Cl)c3)ccc2N1C(=O)C1CC1 (configuration not stated) | -6.1% (inactive) | –
N#Cc1nc(COc2ccc(-c3ccccc3)cc2)oc1NCc1cccnc1 | – | 11.2 µM (active)
COc1cccc(C(=O)N(Cc2cccc(Cl)c2)Cc2ccco2)c1 | 27% (inactive) | –
CC(=O)N1CCCc2cc(S(=O)(=O)N3CCC(C(=O)NCc4ccc(C)cc4)CC3)ccc21 | 2.46% (inactive) | –
COc1cc(CN2CCCN(C)CC2)c([N+](=O)[O-])cc1OC | -9.5% (inactive) | –
Cc1ccc(Cl)cc1N1CCN(C(=O)C2CCC(CNS(=O)(=O)c3cccs3)CC2)CC1 (configuration not stated) | -14.2% (inactive) | –

SMILES | activity change, negative = inhibition | Potency
CCOc1cccc(CNC(=O)c2ccc(N3CCCC3)c(NC(=O)Nc3ccccc3CC)c2)c1 | -11.9% (inactive) | –
CCCOc1ccc(-c2cccc(NS(=O)(=O)c3ccccc3)c2)nn1 | 14.1% (inactive) | –
Cc1ccc(NC(=O)CNCc2ccccn2)cc1S(=O)(=O)N(C)C | – | 25.1 µM (active)
COc1cccc(-c2nn(-c3ccccc3)cc2/C=C(\C#N)C(=O)NCCCn2ccnc2)c1 | – | 50.1 µM (active)
O=C(NCCc1ccc(Cl)cc1)c1ccc2c(c1)N(Cc1ccc(F)cc1)C(=O)CS2 | -2.79% (inactive) | –
CCOc1ccc(CNC(=O)C2CCCN(S(=O)(=O)N(CC)c3ccc(OCC)cc3)C2)cc1 (configuration not stated) | -10.5% (inactive) | –
CC(=O)c1ccc(NC(=O)c2nc3nc(C)cc(C(F)F)n3n2)cc1 | 0.583% (inactive) | –
O=C(N/N=C/c1ccco1)c1ccc(C(=O)N/N=C/c2ccco2)o1 | – | 56.2 µM (active)
COc1cccc(Cn2c(CNS(=O)(=O)c3ccc(Cl)s3)nc3cccnc32)c1 | -1.14% (inactive) | –
Cn1cccc1/C=C1\SC(=S)N(NC(=O)c2ccc(Cl)cc2)C1=O | – | 12.6 µM (active)
Brc1ccccc1C1N=C(c2ccccc2)NO1 (configuration not stated) | 9.17% (inactive) | –
CCCCOC(=O)/C(C#N)=C/c1ccc(-c2cccc(C(F)(F)F)c2)o1 | -15.6% (inactive) | –
CCOC(=O)c1ccccc1NC(=O)CSc1nc2ccccc2c(=O)[nH]1 | -4.86% (inactive) | –
CCCCN(C)S(=O)(=O)c1ccc(C(=O)Nc2sc3c(c2C(N)=O)CC(C)(C)NC3(C)C)cc1 | -0.53% (inactive) | –
COC(=O)c1ccc(NC(=O)CCc2c(C)nn(-c3ccc(N4CCCC4)nn3)c2C)cc1 | -25.5% (inactive) | –
Cn1c(=O)c(C(=O)O)nn(-c2ccccc2)c1=O | -1.4% (inactive) | –
Cc1cc(OCCCCOc2ccc(C#N)cc2)ccc1[N+](=O)[O-] | 0.416% (inactive) | –
N#CC1=C(N)N(c2ccccc2)C2=C(C(=O)CCC2)C1c1ccccc1 (configuration not stated) | -3% (inactive) | –
N/C(=N\OC(=O)Cc1ccccc1[N+](=O)[O-])c1ccc(Br)cc1 | -23.2% (inactive) | –
CC[C@@H](C)[C@@H](C(=O)N1CCN(C(=O)OC(C)(C)C)CC1)n1cc(CCC(=O)O)nn1 | 0.303% (inactive) | –
Cc1ccc(C)c(CNC(=O)c2cc3ccccn3n2)c1 | 0.834% (inactive) | –
Cc1ccc(OCCSc2nc(C)c(Cc3ccccc3)c(=O)[nH]2)cc1 | -2.49% (inactive) | –
COc1ccc(-c2cn3c(n2)sc2cc(C(=O)Nc4ccc(F)cc4)ccc23)cc1 | 1.57% (inactive) | –
COc1ccccc1Nc1c2c(nc3ccc(NC(=O)/C=C/c4cc(OC)c(OC)c(OC)c4)cc13)CCCC2 | – | 11.2 µM (active)
O=c1c2ccccc2n(Cc2cccc(Cl)c2)c(=O)n1Cc1ccccc1 | -8.19% (inactive) | –
Cc1ccccc1C(=O)NC(=S)Nc1ccc(N2CCN(C(=O)c3ccccc3)CC2)cc1 | 0.365% (inactive) | –

SMILES | activity change, negative = inhibition | Potency
Cc1ccc(Cl)cc1NC(=O)Cc1ccc(-n2c(C)nc3cccnc32)cc1 | -5.91% (inactive) | –
Cc1cc(C(=O)N/N=C/c2cc([N+](=O)[O-])cc(C)c2O)n[nH]1 | – | 25.1 µM (active)
Cc1onc(-c2ccc(F)cc2F)c1C(=O)Nc1cccc(C(F)(F)F)c1 | -2.91% (inactive) | –
CC(C)(C)C1CCc2c(sc(NC(=O)c3ccccc3F)c2C(=O)N2CCCCC2)C1 (configuration not stated) | 1.75% (inactive) | –
CCOC(=O)c1cc2c(=O)n3ccccc3nc2n(Cc2ccco2)c1=NC(=O)c1ccc(F)cc1 | 3.83% (inactive) | –
CCCOc1ccc2c3c(c(=O)oc2c1OCCC)CCC3 | 21.5% (inactive) | –
O=C(Nc1nc(-c2ccco2)c(-c2ccco2)s1)c1ccco1 | – | 44.7 µM (active)
CN(CCOc1ccccc1)C(=O)c1cc(-c2ccco2)nc2ccccc12 | – | 44.7 µM (active)
COc1ccc(N2CCN(c3cc(C)nc4nncn34)CC2)cc1 | -3.48% (inactive) | –
Cc1ccc(-c2nc(SCC(=O)Nc3ccccc3OC(F)F)c3c(C)c(C(=O)O)sc3n2)cc1 | – | 44.7 µM (active)
COc1ccc(Cl)cc1NC(=O)Cn1c(=O)c2ccccc2n2nncc12 | -22.9% (inactive) | –
OCCNCc1cccc(OCc2ccccc2Cl)c1 | -19% (inactive) | –
Cc1cc(C)cc(NC(c2nnc(-c3cccc(F)c3)o2)c2ccc(F)cc2Cl)c1 (configuration not stated) | -23.2% (inactive) | –
CN(C(=O)CSc1nnc(NC(=O)Nc2ccccc2)s1)c1ccccc1 | -3.45% (inactive) | –
O=C(CSc1oc(-c2ccccc2)nc1S(=O)(=O)c1ccc(Br)cc1)NC1CCCCC1 | 5.24% (inactive) | –
COc1cccc(CNC(=O)C(=O)NCC(c2cccs2)S(=O)(=O)c2ccccc2)c1 (configuration not stated) | 30.7% (inactive) | –
O=C(COc1ccc(/C=N/NC(=O)c2ccc(O)cc2)cc1)Nc1ccc([N+](=O)[O-])cc1 | -26.7% (inactive) | –
Cc1ccc(Cl)cc1N1CCN(S(=O)(=O)c2cc3[nH]c(=O)c(=O)[nH]c3cc2C)CC1 | -20.7% (inactive) | –
CCN(CC)CCOCCOc1ccc(Cl)c2ccccc12 | – | 79.4 µM (active)
Cc1cccc(OCC(=O)N(Cc2ccc(C(C)C)cc2)Cc2ccco2)c1C | 42% (inactive) | –
CCNS(=O)(=O)c1cc(-c2nnc(Nc3cccc(C(F)(F)F)c3)c3ccccc23)ccc1C | -3.61% (inactive) | –
CCOC(=O)c1[nH]c2c(c1-c1ccccc1)C(=O)CC(c1ccc(Cl)cc1)C2 (configuration not stated) | 3.42% (inactive) | –
O=C(NCC(c1cccnc1)N1CCc2ccccc21)c1cccc(C(F)(F)F)c1 (configuration not stated) | -2.57% (inactive) | –
CCc1ccc(NC(=O)CN2CCSc3ccc(S(=O)(=O)N4CCCC4)cc32)cc1 | -26.5% (inactive) | –
Cc1ccc(CN2CCCn3nc(C(=O)NCc4ccccc4Cl)cc3C2=O)cc1 | -15.9% (inactive) | –
COc1ccc(-n2c(SC)nc3sc4c(c3c2=O)CCN(C(C)=O)C4)cc1 | 4.86% (inactive) | –

SMILES | activity change, negative = inhibition | Potency
CC1=CC(C)(C)Nc2ccc(OC(=O)C(Cc3ccccc3)N3C(=O)C4CCCCC4C3=O)cc21 (configuration not stated) | -37.8% (inactive) | –
CCOc1ccccc1N(CC)C(=O)c1cc2ccc3cccnc3c2[nH]1 | -0.472% [at 57.1 µM] (inactive) | –
COc1ccc(/C=C2\SC(=O)N(CCC(=O)NC3CCS(=O)(=O)C3)C2=O)cc1 (configuration not stated) | -17.6% (inactive) | –
COc1ccc(NC(=O)Cn2c(=O)cc(C)c3c(C)nn(-c4cccc(Cl)c4C)c32)cc1OC | 6.48% (inactive) | –
COc1cc(Cl)c(NC(=O)CC(C)S(=O)(=O)c2cc3c(cc2C)NC(=O)CO3)c(OC)c1 (configuration not stated) | -12.4% (inactive) | –
CC(C)(C)OC(=O)N/N=C/c1cn(-c2ccccc2)nc1-c1cccnc1 | 3.33% (inactive) | –
Cc1cccc(C(=O)OCC(=O)Nc2ccc(F)cc2)c1 | 2.82% (inactive) | –
Cc1ccc(NC(=S)Nc2ncccc2C)c(C)c1 | – | 44.7 µM (active)
Cc1ccc2sc(N(Cc3cccnc3)C(=O)C3COc4ccccc4O3)nc2c1C (configuration not stated) | -2.8% (inactive) | –
COc1cc(-c2nn3c(-c4cccc(C)c4)nnc3s2)cc(OC)c1OC | -1.78% (inactive) | –
CCC1CCCCN1S(=O)(=O)c1ccc(NC(=O)c2cc(=O)c3ccccc3o2)cc1 (configuration not stated) | -2.23% (inactive) | –
Cc1ccc(CCNC(=O)c2ccc3c(c2)N(Cc2cc(C)ccc2C)C(=O)c2ccccc2S3=O)cc1 (configuration not stated) | -17.4% (inactive) | –
CCN(C(=O)c1sc2cc(OC)ccc2c1Cl)c1ccccc1 | 31% (inactive) | –
O=C(c1cccc([N+](=O)[O-])c1)N1CCN(Cc2ccccc2)CC1 | 20.8% (inactive) | –
CCc1ccc(C2C(C(=O)Nc3ccccc3)=C(C)Nc3c(C(=O)Nc4ccc(C)cc4)cnn32)cc1 (configuration not stated) | 8.98% [at 57.1 µM] (inactive) | –
CCC(=C/c1sc2ccc3ccccc3c2[n+]1C)/C=C1\Sc2ccc3ccccc3c2N1C | – | 50.1 µM (active)
COc1cccc(C2/C(=C(/O)c3ccc(F)cc3)C(=O)C(=O)N2CCN(C)C)c1 (configuration not stated) | 16.7% (inactive) | –
Cc1nn(C)c2c1c(C(F)(F)F)cc(=O)n2C(C)C(=O)NCc1ccc(Cl)cc1 (configuration not stated) | -3.38% (inactive) | –
CSc1cccc(NC(=O)CN2C(=O)CCc3cc(S(=O)(=O)N4CCCCC4)ccc32)c1 | -3.68% (inactive) | –
Cc1ccc(Cl)cc1NC(=O)/C(C#N)=C\c1cn(Cc2ccc(F)cc2)c2ccccc12 | -0.433% (inactive) | –
O=C(CCCN1C(=O)/C(=C\c2ccco2)SC1=S)Nc1cccc2ccccc12 | – | 44.7 µM (active)
CCOc1ccc(C2c3[nH]c4ccccc4c3CCN2Cc2cccn2-c2ncccn2)cc1 (configuration not stated) | – | 28.2 µM (active)
O=C1c2ccccc2C(=O)C1c1ccccc1F | -9.2% (inactive) | –
COc1cc(/C=N/NC(=O)c2cc(C)n(-c3ccc(F)cc3)c2C)cc(OC)c1O | -35.5% (inactive) | –
